Records with an inconclusive call do not appear. A number with no mark means an inactive call. Activity calls are given as the source filed them. The call rests on the fitted dose curve; in most records, active means well fitted inhibition curve with a large enough effect; inconclusive means small, poorly fitted or top-dose-only effect; inactive means no such curve, though single readings can be large or run the other way.
Test: Primary qHTS for small molecule stabilizers of the endoplasmic reticulum resident proteome: Secreted ER Calcium Modulated Protein (SERCaMP) assay (AID 1508630)
Details: SH-SY5Y GLuc-SERCaMP (Gaussia luciferase released on ER calcium loss) secretion, thapsigargin, luminescence; series mostly up to 38.4 µM; activity change, negative = inhibition: at the top concentration
Text: Assay Provider: Brandon K. Harvey Ph.D.
National Institute on Drug Abuse, National Institutes of Health, Baltimore, MD
Endoplasmic reticulum (ER) dysregulation is associated with human pathologies including neurodegenerative, cardiovascular, muscular, and diabetic conditions. Maintenance of ER calcium is critical for functions of the ER and its depletion can lead to loss of ER resident proteins, in a process termed exodosis. Therapeutic compounds capable of attenuating the redistribution of ER proteins under pathological conditions may slow or stop disease progression. To identify such compounds, we performed a quantitative high-throughput screen (qHTS) using the SERCaMP assay, which monitors secretion of ER resident proteins triggered by calcium depletion.
SERCaMP was initially developed as a reporter of ER calcium homeostasis using a Gaussia luciferase with a modified signal peptide and carboxy-terminus (GLuc-SERCaMP), modifications that confer secretion of the reporter in response to ER calcium depletion (Henderson et al., 2014). The assay was used to screen 9,501 compounds, including a collection of drugs approved by the FDA (US), EMA (EU), NHI (Japan), and HC (Canada) regulatory agencies (Huang et al., 2011). Since the SERCaMP reporter reflects the exodosis phenomenon (Trychta et al., 2018a), compounds identified in the screen have the potential to prevent exodosis by different mechanisms such as stabilizing ER calcium or augmenting ERS retrieval.
1. Henderson, M.J., Wires, E.S., Trychta, K.A., Richie, C.T., and Harvey, B.K. (2014). SERCaMP: a carboxy-terminal protein modification that enables monitoring of ER calcium homeostasis. Mol Biol Cell 25, 2828-2839.
2. Huang, R., Southall, N., Wang, Y., Yasgar, A., Shinn, P., Jadhav, A., Nguyen, D.T., and Austin, C.P. (2011). The NCGC pharmaceutical collection: a comprehensive resource of clinically approved drugs enabling repurposing and chemical genomics. Sci Transl Med 3, 80ps16.
3. Trychta, K.A., Back, S., Henderson, M.J., and Harvey, B.K. (2018a). KDEL Receptors Are Differentially Regulated to Maintain the ER Proteome under Calcium Deficiency. Cell Rep 25, 1829-1840 e1826.
SEQUENCE No. (1, 2, 3, etc.); […] (e.g., Cells, Incubation, Reagent, etc.); VALUE and DESCRIPTION.
1; Reagent; 5 uL; 1000 SH-SY5Y cells per wells
3; Compound; 23 nL; Control inhibitor / compound library
5; Reagent; 100 nM; Thapsigargin
7; Reagent; 1 uL; 0.5x coelenterazine
8; Detection; Luminescence; ViewLux imaging system
NOTES (numbers refer to sequence above)
1; SH-SY5Y human neuroblastoma cells stably expressing GLuc-SERCaMP (SH-SY5Y-GLuc-ASARTDL) cells were seeded in 1,536 well white tissue culture treated plates (Corning, Cat# 7464) in DMEM-high glucose-sodium pyruvate (ThermoFisher Scientific, Cat #10569) supplemented with 10% bovine growth serum (Hyclone), 10 U/ml penicillin (Gibco), 10 ug/ml streptomycin (Gibco), and 20 mM HEPES.
2; Assay plates were incubated for 5 hour at 37C in a humidified incubator containing 5% CO2.
3; qHTS libraries (23 nl, final concentrations of 1.53 uM, 7.67 uM, 38.3 uM) or controls (neutral control: DMSO, positive control: dantrolene) were added using a Kalypsis pin-tool Robotic System equipped with 1536 pinheads.
4; Cells were then incubated for 16 hours at 37C, 5% CO2.
5; Thapsigargin was added at 100 nM to deplete ER calcium stores.
6; Cells were incubated for 4 hour (37 °C, 5% CO2)
7; Gaussia luciferase in the medium was measured by adding 1 ul of 0.5x coelenterazine (final concentration 0.07x) prepared in Gaussia Luciferase Glow Assay Buffer (Pierce), without addition of the Cell Lysis Buffer Reagent.
8; Luminescence was measured using a ViewLux […] CCD imaging system (Perkin Elmer) equipped with clear filters. […] The same controls were also used for the calculation of the Z' factor, a measure of assay quality control, as previously described (Zhang et al., 1999). […]
On the % scale 0 is the no-effect control and ±100 the full control effect.

Row | SMILES | activity change, negative = inhibition | Potency
1 | CCC(C(=O)OCCOCCN(CC)CC)c1ccccc1 (stereo not given) | 20.1% | 
2 | CCCCC(CC)CN1CN(CC(CC)CCCC)CC(C)(N)C1 (stereo not given) | -7.42% | 
3 | CCN[C@@H]1C[C@H](N)[C@@H](OC2OC(CN)=CCC2N)[C@H](O)[C@H]1O[C@H]1OC[C@](C)(O)[C@H](NC)[C@H]1O (stereo not given in full) | -24.8% [at 0.478 µM] | 
4 | Oc1c(Cl)cc(Cl)c(Cl)c1Cc1c(O)c(Cl)cc(Cl)c1Cl | -29.9% | 
5 | Cc1nc(-c2ccc(Cl)cc2)oc1COC(C)(C)C(=O)O | -22.7% | 
6 | CCN(CC)CCNC(=O)c1cc(Br)c(N)cc1OC | 5.47% | 
7 | O=C(O)CCC(=O)Nc1ccc(S(=O)(=O)Nc2nccs2)cc1 | -8.1% | 
8 | C=CCN1CCc2nc(N)sc2CC1 | -20.8% | 
9 | CCN(CC)CCNC(=O)COc1ccc(OC)cc1 | -28.4% | 
10 | Cc1cn([C@H]2C[C@H](F)[C@@H](CO)O2)c(=O)[nH]c1=O | -3.73% | 
11 | CCO[C@@H]1O[C@H](C(COCc2ccccc2)OCc2ccccc2)[C@H](OCc2ccccc2)[C@H]1O (stereo not given in full) | -25.6% | 
12 | CCCCCCCCCCCCSCCOCCO | -3.29% | 
13 | COc1ccc(CCN(C)CCCN2CCc3cc(OC)c(OC)cc3CC2=O)cc1OC |  | inactive
14 | FC1(F)C(F)(F)C(F)(F)C2(F)C(F)(F)C(F)(F)C(F)(F)C(F)(F)C2(F)C1(F)F (stereo not given) | -33.7% | 
15 | NC(=O)C1(N2CCCCC2)CCN(CCCC(=O)c2ccc(F)cc2)CC1 | 8% | 
16 | NC(=S)N/N=C/c1cccnc1 | -24.3% | 
17 | CC(=O)O[C@H]1C[C@@H]2CC[C@@H]3[C@H](CC[C@@]4(C)[C@H]3C[C@H]([N+]3(C)CCCCC3)[C@@H]4OC(C)=O)[C@@]2(C)C[C@@H]1N1CCCCC1 | -10.7% | 
18 | OC(C#CCN1CCCC1)(c1ccccc1)c1ccccc1 | -4.74% | 
19 | C#C[C@]1(O)CC[C@H]2[C@@H]3CCC4=Cc5oncc5C[C@]4(C)[C@H]3CC[C@@]21C | -5.27% | 
20 | CCN1CCCC(OC(=O)C(c2ccccc2)c2ccccc2)C1 (stereo not given) | -7.65% | 

Row | SMILES | activity change, negative = inhibition | Potency
21 | COc1ccc(/C=N/NC(=O)c2ccncc2)cc1OC | -17% | 
22 | CCCCC(CC)COC(=O)c1ccc(N(C)C)cc1 (stereo not given) | -3.9% | 
23 | COc1cc(O)c(C(=O)c2ccccc2)cc1S(=O)(=O)O | -19.2% | 
24 | CCOC(=O)c1ccc(N)cc1 | -13.3% | 
25 | NS(=O)(=O)c1cc2c(cc1Cl)NC(CC1CCCC1)NS2(=O)=O (stereo not given) | -22.9% | 
26 | CC(C)Cc1ccc(CC(=O)O)cc1 | -29% | 
27 | O=C1C(CCS(=O)c2ccccc2)C(=O)N(c2ccccc2)N1c1ccccc1 (stereo not given) | 2.75% | 
28 | COc1cc([C@H]2Oc3cc([C@H]4Oc5cc(O)cc(O)c5C(=O)[C@@H]4O)ccc3O[C@@H]2CO)ccc1O | -19.9% | 
29 | CC(C)(C)NC[C@H](O)COc1cccc2c1CCCC2=O | 21.5% | 
30 | COc1ccc(C(Cl)=C(c2ccc(OC)cc2)c2ccc(OC)cc2)cc1 | -5.89% | 
31 | CC(C)NCC(O)c1ccc2ccccc2c1 (stereo not given) | -20.3% | 
32 | CCCCCCCCCCCCCC(=O)OC(C)C | -23.3% | 
33 | C/C=C/C=N/NC(=O)c1ccncc1 | 4.65% | 
34 | COc1ccc(C(=O)c2ccccc2O)c(O)c1 | -13.3% | 
35 | C[N+]1(CC2COC(c3ccccc3)(C3CCCCC3)O2)CCCCC1 (stereo not given) | -11.3% | 
36 | CCCCOC(=O)CC(CC(=O)OCCCC)(OC(C)=O)C(=O)OCCCC | 12% | 
37 | OCc1ccccn1 | -9.47% | 
38 | C=C[C@@]1(C)CC(=O)[C@]2(O)[C@@]3(C)[C@@H](O)CCC(C)(C)[C@@H]3[C@H](O)[C@H](OC(C)=O)[C@@]2(C)O1 | 5.79% | 
39 | C[N+]1(C)CCC(=C(c2ccccc2)c2ccccc2)CC1 |  | inactive
40 | CC(=O)Nc1ccc(S(=O)(=O)Nc2ccc([N+](=O)[O-])cc2)cc1 | -21.2% | 
